Only some compounds are listed: those with a hit (about 0.44% of all), similar ones and a draw of the others.
RmlCD inh mix – RmlC and RmlD coupled enzyme inhibitors, primary screen, biochemical, 384-well, compound mixtures, retest. RmlC/RmlD coupled enzyme inhibition, 384-well mixture HTS. 110,000 compounds, 0.39% hits. inhibition, % at 5.5 µM; in the data active means inhibition above about 30%, passing the limit was not always enough
YopH PTP inh – YopH tyrosine phosphatase inhibitors, primary screen, biochemical, fluorescence Ex485/Em525. inhibition, % (concentration not given with the values). 140,000 compounds, 0.16% hits; in the data active means inhibition above about 50%
* = called active by the depositor; . = no result given; + = active, no number.

SMILES	RmlCD inh mix	YopH PTP inh
CCCCCCc1cc2cc(-c3nnc(-c4cc(OC)c(OC)c(OC)c4)o3)c(=O)oc2cc1O	69*	-10
O=C(O)c1ccc2c(c1)-c1nc3ccccc3n1C2=O	122*	-17
Cc1ccc2c(c1)CCCN2N=O	.	-21
O=C(NCc1cccnc1)[C@@H]1CC=C[C@@H]2CCN(Cc3ccccc3)C(=O)[C@@H]21	8	.
Cc1ccc(N2C(=O)C3C4CC(=O)C(c5ccccc54)C3C2=O)cc1C (stereo not given)	.	-15
CC(=O)NC(Cc1cccc(C)c1)C(=O)NC1CCN(C(=O)c2ccc([N+](=O)[O-])cc2)CC1 (stereo not given)	.	-14
CCOC(=O)c1ccc(NC(=O)CN2C(=O)C(CC)SC(CC)C2=O)cc1 (stereo not given)	.	-15
COc1cccc(-c2cc(C(F)(F)F)n3ncc(C(=O)NCC4CCCO4)c3n2)c1 (stereo not given)	8	4
COc1ccc2cc(-c3cc(C(=O)OCC(=O)NC4CCS(=O)(=O)C4)c4ccccc4n3)ccc2c1 (stereo not given)	.	97*
CCOC(=O)C1(O)CC(C)=NN1C(=O)c1cccc(Cl)c1 (stereo not given)	.	-8
COCCNC(=O)CSc1nc(N)c(NC(=O)c2ccccc2F)c(=O)[nH]1	.	6
COC(=O)/C=C/C(=O)Nc1cccc(C(F)(F)F)c1	.	9
CCCCCCc1cc2cc(-c3nnc(-c4ccccc4O)o3)c(=O)oc2cc1O	162*	-27
O=C(c1ccco1)[C@@H]1[C@@H]2C(=O)N(c3ccc(F)cc3)C(=O)[C@@H]2C2c3ccccc3C=CN21 (stereo not given in full)	9	74*
COc1ccc(CN2C(=O)c3ccccc3C(/C=N\OCc3ccc(F)cc3)C2=O)cc1 (stereo not given)	3	59*
O=c1[nH]c(Nc2ccccn2)cc2ccccc12	32	.
CC1CCCCN1C(=O)Cn1cc(/C=C2/C(=O)Nc3ccccc32)c2ccccc21 (stereo not given)	9	8
CCOC(=O)c1cc2c(nc1N)CC(C)(C)OC2	39*	-9
COc1cccc(NCc2cc(=O)oc3cc(-c4ccccc4)c(O)cc23)c1	.	-3
CCOC(=O)C1C(c2ccc(O)c(OC)c2)NC(=S)NC1(O)C(F)(F)F (stereo not given)	.	-14
COc1ccccc1-c1c(C)nn2c(N3CCN(c4ccccc4OC)CC3)cc(C)nc12	-3	2
O=C(NN=c1c(=O)c2ccccc2c1=O)c1ccccc1	-62	68*
CCCOc1ccc2oc(=O)c3c(c2c1)CCCN3C(=O)CN1CCCC(C(=O)OCC)C1 (stereo not given)	-10	-9
C=Cc1c(C)c2cc3[nH]c(cc4nc(cc5nc(cc1[nH]2)C(C)=C5CCC(=O)O)C(CCC(=O)O)=C4C)c(C)c3C=C	43*	.
CC1CCN(CCC(=O)N2CCCc3c2c(=O)oc2ccc(O)cc32)CC1	-17	61*
SMILES	RmlCD inh mix	YopH PTP inh
CC(=O)c1ccc(NC(=O)c2ccn(C(=O)OCC(C)C)n2)cc1	.	-30
Cc1n[nH]c(=O)nc1Nc1ccc(O)cc1	8	-8
COc1ccc(NC(=O)N2CCCC(C(=O)NC(C)C)C2)cc1 (stereo not given)	-12	-30
Cc1ccc(-c2cc(C(F)(F)F)c(C#N)c(=O)[nH]2)cc1	.	-20
CCCN1CCCc2cc(CN)ccc21	1	84*
CCN(CC)c1ccc(C=Nc2ccccc2)c(O)c1	6	52*
Cc1ccccc1-n1c(=O)c(C#N)cc2c(=O)n3ccccc3nc21	123	-18
Nc1ccc(Sc2ccccc2CC(=O)O)cc1	8	6
COc1ccc(-c2c(C)oc3c(CN4CCN(CCO)CC4)c(O)ccc3c2=O)cc1OC	.	-20
O=c1[nH]cnc2cc(-c3ccccc3)sc12	1	-12
O=C(COC(=O)/C=C/c1ccc([N+](=O)[O-])cc1)NCc1ccccc1	.	-17
CC(C)N(C(=O)COc1ccc(Br)cc1Cl)C(C)C	3	52*
CCOC(=O)Nc1nnc(-c2ccc(OC)c(OC)c2)s1	31*	2
O=C(c1ccco1)[C@@H]1[C@@H]2C(=O)N(c3ccc(F)cc3)C(=O)[C@@H]2[C@H]2C=Cc3ccccc3N21	.	40
O=C(CCn1c(=O)[nH]c2ccsc2c1=O)Nc1ccc(F)c(F)c1	-5	0
O=c1[nH]c(Nc2ccc(F)cc2)cc2ccccc12	-15	90*
C=CCN1c2ccccc2[C@]23C[C@@H](C(=O)OC)N(C(=O)NCCC)C2=NC(C(=O)OC)=C(C(=O)OC)[C@H]13	9	.
Cc1cc(C)nc(N2CCCC(C(=O)NC(C)CCc3ccco3)C2)n1 (stereo not given)	-1	-26
COC(=O)c1cc(=O)nc2sc(-c3ccc(F)cc3)nn12	-49	-27
Cc1cc(Nc2cc(Cl)nc(Sc3ccc(NC(=O)C4CC4)cc3)n2)n[nH]1	-11	.
CCOC(=O)Nc1nnc(CCc2ccccc2)s1	5	-31
O=C(O)C1=C[C@H](c2coc3ccccc3c2=O)C[C@H](OCc2ccc(CO)cc2)O1	1	.
Cc1ccccc1Nc1cc2ccccc2c(=O)[nH]1	4	101*
O=C(/C=C/c1ccc([N+](=O)[O-])cc1)OCC(=O)N1c2ccccc2Sc2ccccc21	.	53*
Cc1ccc(S(=O)(=O)NC(C(=O)Oc2ccc3c(C(F)(F)F)cc(=O)oc3c2)c2ccccc2)cc1 (stereo not given)	.	-31
SMILES	RmlCD inh mix	YopH PTP inh
Cc1cc(-n2c(=O)c(C#N)cc3c(=O)n4ccccc4nc32)no1	55*	-13
Cn1c(C(=O)NCC2CCCO2)cc2c(=O)n(C)c3ccccc3c21 (stereo not given)	-4	-25
CSC(=Nc1ccc(Cl)cc1)N[n+]1ccccc1	.	-15
N#Cc1c(N)sc(=S)c2c1CCN(Cc1ccccc1)C2	119*	.
COc1ccc(CCN2C(=O)c3ccncc3C2=O)cc1OC	-35	51*
O=C(c1ccco1)[C@@H]1[C@@H]2C(=O)N(c3ccc(Br)cc3)C(=O)[C@@H]2C2c3ccccc3C=CN21 (stereo not given in full)	4	88*
Cc1ccc(NC(=O)c2ccc(COc3ccc4c(c3)CCC4)cc2)c(C)c1	.	-30
COCCCNC(=O)C1CCCN(C(=O)Nc2ccc(OC)cc2)C1 (stereo not given)	2	53*
N#Cc1ccccc1Cn1cc(C#N)c2ccccc21	-9	51*
CC(=O)Nc1ccccc1OCC(=O)NCCc1ccc(Cl)cc1Cl	.	-15
Oc1ccc(Nc2nc3ccccc3nc2Nc2ccc(O)cc2)cc1	93	70*
OCC(CO)(CO)N=Cc1c(O)ccc2ccccc12	-4	-39
CCCCCCc1cc2cc(C(=O)Nc3ccccc3OC)c(=O)oc2cc1O	.	-24
COc1c(OC2OC(C(=O)O)C(O)C(O)C2O)cc(O)c2c(=O)cc(-c3ccccc3)oc12 (stereo not given)	-10	-48
O=C(COC(=O)c1cc(-c2cccc3ccccc23)nc2ccccc12)NC1CCS(=O)(=O)C1 (stereo not given)	.	-31
COCCNC(=O)/C(=C/c1ccccc1Cl)c1ccccc1	.	-36
CCOC(=O)c1oc2c(CN3CCN(C)CC3)c(O)ccc2c(=O)c1-c1ccccc1OC	9	-7
CN(C(=O)c1ccccn1)c1nnc(-c2ccncc2)s1	.	7
O=C(CN(C1CCCCC1)S(=O)(=O)c1ccc(Cl)cc1)NCc1ccncc1	-27	-32
